Screening data: PubChem, National Center for Advancing Translational Sciences (NCATS)
Pol kappa inh: blocks human DNA polymerase kappa activity | purified Pol kappa, fluorescent DNA synthesis assay, 10 min | Potency, µM (doses to about 107 µM), most hits filed as inhibitors | hit rate 0.53% among 400,000 | AID 588579
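Activity was followed as the change in fluorescence between reads at 0 and 10 min after starting the reaction with 50 nM substrate. Beforehand, 10 nM polymerase had been preincubated with compound for 15 min at room temperature.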
POLI inh: DNA polymerase iota (human) inhibition; Q9UNA4; Pol iota fluorescent replication assay, 10 min; Potency, µM (top dose mostly 115 µM), actives largely listed as inhibitors; hit rate 1% among 390,000; AID 588590
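Pol iota at 10 nM preincubated 15 min with compounds at room temperature; reaction started with fluorescent substrate, 50 nM final. Fluorescence read kinetically at 0 and 10 min; buffer-only wells as negative control.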
WRN helicase inh-1: blocks human WRN helicase | Q14191 | WRN helicase unwinding, fluorescent forked duplex, kinetic | Potency, µM (highest dose often 114 µM), usual class: inhibitors | hit rate 0.46% among 360,000 | AID 651768; also: nearly all actives have a fitted effect of over 55% in size
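Kinetic fluorescence helicase assay: unwinding of a quenched forked DNA duplex (100 nM final) with 2 mM ATP final raises red fluorescence (525/598 nm). Compounds sat 15 min at room temperature with 20 nM WRN beforehand.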
Pol eta inh: DNA polymerase eta (human) inhibition; Q9Y253; recombinant Pol eta, fluorescent DNA replication assay; Potency, µM (top dose mostly 114 µM), most hits filed as inhibitors; hit rate 1.2% among 390,000
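Pol eta at 10 nM preincubated with compounds 15 min at room temperature; reaction started with fluorescent substrate (50 nM final) and read kinetically at 0 and 10 min.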
Pol beta inh: inhibitors of human DNA polymerase beta. P06746. Pol beta primer extension/strand displacement, fluorescence kinetic. Potency, µM (series often up to 114 µM), usual class: inhibitors. AID 485314. hit rate 1.3% among 340,000
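Reaction started by 50 nM substrate onto compound-treated Pol beta (10 nM, 15 min preincubation, room temperature); plates read at 0 min and 10 min. Normalized concentration-effect data fitted by four-parameter Hill equation.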
PI5P4K alpha inh: PI5P4K alpha (human) kinase inhibition. hit rate 1.2% among 330,000. PI5P4Kalpha enzyme, ADP-Glo luminescence, 60 min; hits give low values. max response, %. AID 652105. P48426; active = max response of -50% or lower; inconclusive = between -30% and -50%; inactive = -30% or higher; also: value at the top dose of about 77 µM
Target sequence (P48426 whole entry, looked up): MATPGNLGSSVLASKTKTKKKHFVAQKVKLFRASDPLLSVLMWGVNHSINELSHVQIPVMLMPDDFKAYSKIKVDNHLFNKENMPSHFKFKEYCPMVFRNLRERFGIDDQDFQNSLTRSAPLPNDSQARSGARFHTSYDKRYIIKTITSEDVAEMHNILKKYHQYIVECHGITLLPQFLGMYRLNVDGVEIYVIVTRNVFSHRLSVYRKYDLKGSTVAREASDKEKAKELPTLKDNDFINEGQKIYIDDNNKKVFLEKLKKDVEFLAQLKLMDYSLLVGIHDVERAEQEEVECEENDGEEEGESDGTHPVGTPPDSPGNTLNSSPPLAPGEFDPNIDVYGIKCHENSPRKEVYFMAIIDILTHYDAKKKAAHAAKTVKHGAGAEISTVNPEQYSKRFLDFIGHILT
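Luminescence from ADP-Glo served as readout of PI5P4Kalpha activity in a qHTS format. Reaction: enzyme, substrate, compound, ATP at 5 microM final, 60 min at RT.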
WRN helicase inh-2: WRN helicase inhibition, cherry-pick retest; shares compounds with WRN helicase inh-1; hit rate 63% among 610; WRN helicase DNA unwinding, fluorescence kinetic; Potency, µM (titrated, usually from 57.1 µM), usual class: inhibitors; also: nearly all actives have a fitted effect of over 65% in size
TO displacement: counter-screen for WRN helicase inhibitors: DNA binding. shares compounds with WRN helicase inh-1. thiazole orange DNA binding displacement, fluorescence. Potency, µM (doses to about 57.1 µM), actives largely listed as inhibitors. hit rate 10% among 610. AID 720499;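 also: drop in dye fluorescence marks compound binding to DNA; nearly all actives have a fitted effect of over 60% in size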
BLM counter: BLM helicase inhibition, WRN selectivity check | hit rate 60% among 610 | shares compounds with WRN helicase inh-1 | Recombinant BLM helicase DNA unwinding, red fluorescence | Potency, µM (top dose mostly 57.1 µM), usual class: inhibitors; also: nearly all actives have a fitted effect of over 60% in size
A number is an active result; . = inactive; ? = inconclusive; / = no result shown; [ ] = another dose, or the depositor's remark. Hits are enriched below; roughly 2.8% of the tested compounds scored in any of these assays. Unless noted, calls follow the shape of the dose curve; as a rule, active = well fitted curve in the direction sought with a large enough effect; inconclusive = small, poorly fitted or top-dose-only effect, or another doubt; inactive = no such curve, though single readings can be large; an effect the other way counts as inactive or inconclusive.

SMILES | Pol kappa inh | POLI inh | WRN helicase inh-1 | Pol eta inh | Pol beta inh | PI5P4K alpha inh | WRN helicase inh-2 | TO displacement | BLM counter
O=C(NCCCN1CCOCC1)c1cccc(S(=O)(=O)Nc2ccccc2Cl)c1 | . | . | . | . | . | . | / | / | /
OCC1(Cc2ccc(Cl)cc2)CCN(Cc2ccc(Oc3ncccn3)cc2)CC1 | . | . | . | . | . | . | / | / | /
O=C1OC(c2ccc3ccccc3c2O)(c2ccc3ccccc3c2O)c2ccccc21 | ? | ? | ? | 25µM | / | -79 | ? | 24µM | .
CN(C)CCCNc1cc(N2CCN(C3CCCCC3)CC2)c2noc3c2c1C(=O)c1ccccc1-3 | . | . | / | ? | . | / | 24µM | . | 43µM
COc1ccc(CN2CC(=O)N(c3ccc(C)c(C)c3)C2=S)cc1OC | ? | . | ? | . | . | -87.4 | . | . | .
CC(=O)OCC1OC(n2cc(F)c(=O)[nH]c2=O)C(OC(C)=O)C1OC(C)=O (stereo not drawn) | . | . | . | . | / | . | / | / | /
CC(C)N1CCc2c(sc(NC(=O)c3cc4cc([N+](=O)[O-])ccc4s3)c2C(N)=O)C1 | . | . | 79.4µM | . | . | ? | 17.1µM | 17.1µM | 13.6µM
CCc1nnc(NC(=O)C2Cc3ccccc3CN2S(=O)(=O)c2cccs2)s1 (stereo not drawn) | ? | ? | . | ? | . | ? | / | / | /
Cc1ccc2c(c1)c(/C=C/c1cc[n+](C)cc1)c(C)n2C | . | ? | 40µM | . | ? | . | 22µM | . | .
Cc1ccc(NC2c3ncccc3C(=O)N2c2ccccc2C)cc1C (stereo not drawn) | . | 56µM | 45µM | . | . | . | . | . | .
OCCNc1c2ccccc2nc2c(F)c(F)c(F)c(F)c12 | . | . | . | . | . | . | / | / | /
COC(=O)c1c(C)c2c(c(C)c1O)OC(=O)c1c(C)c(Cl)c(O)c(Cl)c1O2 | . | / | / | / | / | / | / | / | /
CN(C)CCCNc1nc2cc(-c3ccc4c(ccn4C)c3)sc2c(=O)n1C | / | / | ? | / | / | . | 24µM | 24µM | .
CN(C)/C=C1\NC(=S)N(c2ccc(Cl)cc2)C1=O | . | . | ? | . | . | . | / | / | /
O=C1C=C(c2ccccc2)C(=O)N1Nc1ccccc1 | . | . | ? | . | . | . | . | . | .
COc1ccc(-c2csc3nc(-c4ccc(C)cc4)oc(=O)c23)cc1OC | . | ? | ? | ? | ? | . | 12.1µM | . | 1.92µM
Cc1c(C(=O)N2CCN(c3ccccn3)CC2)oc2ccccc12 | . | . | . | . | . | / | / | / | /
CCn1c(SCC(=O)NCc2cccs2)nnc1-c1cccs1 | . | . | . | . | . | / | / | / | /
Cc1ccc(S(=O)(=O)CCC(=O)Nc2sccc2C#N)cc1 | . | . | . | . | / | . | / | / | /
CCOc1ccccc1NC(=O)C(=O)Nc1ccc2nc3n(c(=O)c2c1)CCCCC3 | . | . | / | . | . | / | / | / | /
COc1cc(-c2cnc3c(NC=O)cc(-c4cccc(NC(C)=O)c4)cn23)cc(OC)c1OC | / | / | 25.1µM | / | / | -60.5 | 9.61µM | . | 15.2µM
Cc1ccc2nc(Cl)c(C3CC(c4cccs4)=NN3C(=O)CCCC(=O)O)cc2c1 (stereo not drawn) | . | ? | . | . | . | . | / | / | /
COC(=O)C(Cc1c[nH]c2ccccc12)NC(=O)c1cc(-c2ccc(OC)c(OC)c2)oc1C (stereo not drawn) | . | ? | 89.1µM | ? | . | . | . | . | .
Cc1nnc(-c2cccc(Br)c2)c2cn(-c3cccc(Br)c3)nc12 | . | . | 25µM | ? | . | . | ? | . | 9.6µM
Cc1ccc(CNC(=O)COc2ccc(C)nc2[N+](=O)[O-])cc1 | . | . | . | . | . | . | / | / | /
